In PubChem BioAssay (NCATS):
Results filed as inconclusive are left out. The source made the active and inactive calls. Calls come from the whole dose curve.

Each molecule was assayed against Nucleoprotein (Lymphocytic choriomeningitis virus (strain Armstrong)) (UniProt P09992) (assay: qHTS for Inhibitors of the Functional Ribonucleoprotein Complex (vRNP) of Lymphocytic Choriomeningitis Arenaviruses (LCMV): LCMV Primary Screen - GLuc reporter signal (AID 1347086; note: nearly all actives have a fitted effect of over 70% in size)). Conditions: LCMV minigenome vRNP cell assay, Gaussia luciferase reporter; series mostly up to 57.5 µM; activity change, negative = inhibition: at the top concentration.
Chain of Nucleoprotein (Lymphocytic choriomeningitis virus (strain Armstrong)) (P09992 whole entry, looked up): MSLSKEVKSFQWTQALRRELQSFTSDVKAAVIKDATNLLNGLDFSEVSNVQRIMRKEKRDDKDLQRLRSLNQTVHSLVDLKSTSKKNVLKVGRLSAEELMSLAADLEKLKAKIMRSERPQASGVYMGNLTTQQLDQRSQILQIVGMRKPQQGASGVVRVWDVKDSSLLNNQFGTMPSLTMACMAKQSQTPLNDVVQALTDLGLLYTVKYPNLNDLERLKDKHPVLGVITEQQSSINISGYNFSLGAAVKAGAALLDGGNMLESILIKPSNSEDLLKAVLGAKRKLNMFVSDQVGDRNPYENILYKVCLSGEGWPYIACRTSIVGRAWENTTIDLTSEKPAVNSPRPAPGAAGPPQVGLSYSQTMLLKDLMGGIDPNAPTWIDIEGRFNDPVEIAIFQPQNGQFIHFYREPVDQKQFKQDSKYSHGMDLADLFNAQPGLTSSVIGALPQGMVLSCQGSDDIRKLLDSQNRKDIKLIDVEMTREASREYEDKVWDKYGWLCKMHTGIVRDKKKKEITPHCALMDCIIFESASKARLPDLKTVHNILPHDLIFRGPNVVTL
% is set by controls: 0 for no effect and ±100 for the full control effect; potency is the fitted concentration of half-maximal effect.

Compound	activity change, negative = inhibition	Potency
CC(C)Oc1cc(Nc2nc(N[C@@H](C)c3ccc(F)cn3)ncc2Cl)[nH]n1	71.8% (inactive)	
CCN(CC)CCNC(=O)c1ccc(NC(C)=O)cc1		inactive
CC(C)(C)C(=O)Oc1ccc2c(c1)nc(NC(=O)c1cccc([N+](=O)[O-])c1)n2CCCO	-6.53% (inactive)	
CCCCOCCOc1nc(-c2ccc(C(=O)O)c(F)c2)sc1C	-0.954% (inactive)	
c1ccc2occc2c1		inactive
Cn1c(=O)n(-c2ccc(C(C)(C)C#N)cc2)c2c3cc(-c4cnc5ccccc5c4)ccc3ncc21		0.0685 µM (active)
CCn1cc(C(=O)O)c(=O)c2cc3c(cc21)OCO3		inactive
O=C1C(CCC(O)c2ccc(F)cc2)C(c2ccc(O)cc2)N1c1ccc(F)cc1 (stereo not given)	51% (inactive)	
O=c1[nH]c(-c2ccc(C(F)(F)F)cc2)nc2c1CSCC2	-2.72% (inactive)	
Cc1cccc(C#Cc2ccccc2)n1		inactive
NC(CO)C(=O)NNCc1ccc(O)c(O)c1O (stereo not given)		inactive
Cn1c(Nc2ccc(C(F)(F)F)cc2)nc2cc(Oc3ccnc(-c4ncc(C(F)(F)F)[nH]4)c3)ccc21	-3.4% (inactive)	
CC(C)(Sc1ccc(CCN(CCCCC2CCCCC2)C(=O)NC2CCCCC2)cc1)C(=O)O		inactive
O=C(O)c1ccc2cc(-c3ccc(O)c(C45CC6CC(CC(C6)C4)C5)c3)ccc2c1	-1.21% (inactive)	
CC(=O)[C@H]1CCC2C3CC[C@H]4C[C@H](O)CC[C@]4(C)C3CC[C@@]21C (stereo not given in full)		inactive
CCCN(CCC)[C@@H]1CCc2ccc(O)cc2C1	2.25% (inactive)	
CC1=NN(c2ccccc2)C(=O)C1		inactive
CCCCCN(CCC12CC3CC(CC(C3)C1)C2)C(=O)NCCCc1ccncc1	17.9% (inactive)	
CC(=O)NCCC(=O)N[C@@H](CCC(N)=O)C(=O)N[C@@H](CO)C(=O)N[C@@H](CCC(N)=O)C(=O)N[C@@H](CCC(N)=O)C(=O)N[C@H](C(=O)N[C@@H](Cc1ccccc1)C(=O)N[C@]1(C)CCCCCCC=CCCC[C@@](C)(C(=O)N[C@@H](CCC(N)=O)C(=O)N[C@@H](CC(N)=O)C(N)=O)NC(=O)[C@H](CC(C)C)NC(=O)[C@H](CC(C)C)NC(=O)[C@@H](CCCNC(=N)N)NC(=O)[C@H](Cc2c[nH]c3ccccc23)NC(=O)[C@H](CC(C)C)NC(=O)[C@H](CC(N)=O)NC1=O)[C@H](C)O	-22.2% (inactive)	
CCN1CCN(c2cc3c(cc2F)c(=O)c(C(=O)O)cn3C2CC2)CC1	31% (inactive)	

Compound	activity change, negative = inhibition	Potency
COc1cccc(OC)c1-c1cc(C(=O)NC2(C(=O)O)C3CC4CC(C3)CC2C4)nn1-c1ccnc2cc(Cl)ccc12 (stereo not given)	10.3% (inactive)	
COc1ccc(CCN(C)CCCOc2ccc(S(=O)(=O)c3[nH]c4ccccc4c3C(C)C)cc2)cc1OC	10.7% (inactive)	
CCOc1ccn(-c2ccc(F)cc2)c(=O)c1C(=O)Nc1ccc(Oc2ccnc(N)c2Cl)c(F)c1	37.6% (inactive)	
CC1=C(CO)C(=O)O[C@@H]([C@@H](C)[C@H]2CC[C@H]3[C@@H]4C[C@H]5O[C@]56[C@@H](O)C=CC(=O)[C@]6(C)[C@@H]4CC[C@]23C)C1		1.53 µM (active)
Nc1ccccc1NC(=O)c1ccc(CNc2nccc(-c3cccnc3)n2)cc1	6.54% (inactive)	
Clc1ccccc1CN1CCc2sccc2C1		inactive
COc1ccc(-c2ccc3c(N4CCOC[C@H]4C)nc(N4CCOC[C@H]4C)nc3n2)cc1CO		0.0306 µM (active)
O=C(O)CC(O)C(=O)O (stereo not given)	0.0034% (inactive)	
O=C(Oc1ccccc1)c1cccc(C(=O)Oc2ccccc2)c1	26.7% [at 115 µM] (inactive)	
CC(C)(N)C(=O)N[C@H](COCc1ccccc1)C(=O)N1CCC2(CC1)CN(S(C)(=O)=O)c1ccccc12	-35% (inactive)	
CCN1CCc2nc(N)oc2CC1		inactive
CCC[C@H](NC(=O)C(C#N)=Cc1cccc(Br)n1)c1ccccc1	-7.76% (inactive)	
COc1cc2c(cc1OC)C(=O)CC2	-2.1% (inactive)	
O=C(Nc1ccc(OC(F)(F)F)cc1)c1sccc1NCc1ccnc2ccccc12	20.1% (inactive)	
CCN(CC)CCn1c(=O)c(Cc2ccc(OC)cc2)nc2ccccc21		inactive
Cc1cnc(Nc2ccc(OCCN3CCCC3)cc2)nc1Nc1cccc(S(=O)(=O)NC(C)(C)C)c1	1.14% (inactive)	
COc1ccccc1O	22% [at 115 µM] (inactive)	
c1ccc2c(CCNc3ccc(Nc4ccncc4)cc3)c[nH]c2c1		21.7 µM (active)
C[C@@H]1CN(c2c(F)c(N)c3c(=O)c(C(=O)O)cn(C4CC4)c3c2F)C[C@H](C)N1		inactive
NCCCC(N)(C(=O)O)C(F)F (stereo not given)		inactive
